± gives the standard deviation of the averaged measurements.
System: Caenorhabditis elegans N2 infected with Nematocida parisii ERTm1
Experiment: progeny production relative to DMSO uninfected control; higher = more progeny despite microsporidia infection (inhibition of infection with low host toxicity)
Details: infection time 6 days; 40 µM
Experimental: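 Bleach-synchronised C. elegans N2 L1 larvae (100 per well) were grown in 96-well plates in K-medium with 5x E. coli OP50 and 15,000 N. parisii spores/uL, plus Pandemic Response Box compound at 100 uM or 40 uM (1% DMSO), for 6 days at 21 C with shaking. Worms were stained with Rose Bengal, scanned on a flatbed scanner and counted with WorMachine. Progeny production is given as % of the DMSO uninfected control (triplicate wells), so higher values mean the compound restores progeny despite infection.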

SMILES	progeny production
C[C@H]1COc2c(N3CCN(C)CC3)c(F)cc3c(=O)c(C(=O)O)cn1c23	5.38 ± 2.2%
[N-]=[N+]=N[C@H]1C[C@H](n2ccc(=O)[nH]c2=O)O[C@@H]1CO	4.8 ± 1.5%
CC(C)(C)c1ccc(OCCn2nc(C(=O)O)c3ccccc3c2=O)cc1	4.58 ± 1.4%
O=c1oc2ccc(Br)cc2cc1CSc1ncc[nH]1	6.6 ± 2.9%
C[C@H]1CC[C@@]2(O)C(C)(C)[C@@H]3CC[C@@]2(C)[C@H]1C3	6.77 ± 4.3%
CCC(C)(C)c1ccc(CC(C)CN2C[C@@H](C)O[C@@H](C)C2)cc1 (stereo not given in full)	4.64 ± 0.33%
O=C(Cn1cnc2ccccc2c1=O)Nc1ccccc1	5.46 ± 4.2%
NCc1ccc(S(N)(=O)=O)cc1	5.64 ± 3.5%
O=C1[C@H](CC[C@H](O)c2ccc(F)cc2)[C@@H](c2ccc(O)cc2)N1c1ccc(F)cc1	6.94 ± 2.7%
COc1ccc2c(c1)cc(CNC(=O)c1cc3ccccc3o1)n2CC(=O)O	3.92 ± 2.4%
CN1CCN(c2ccc3[nH]c(-c4ccc5[nH]c(-c6ccc(O)cc6)nc5c4)nc3c2)CC1	6.36 ± 1.4%
CCNC(=O)Nc1cc2c(-c3ccnc(C)c3)ccc(CNC(=O)OC)c2cn1	4.61 ± 1.9%
CC(=O)Nc1cc(NS(=O)(=O)c2ccc(Cl)cc2)cc2c(Cl)[nH]nc12	5.97 ± 4.1%
O=C(Nc1ccccc1)N(Cc1cc(Br)ccc1O)c1ccc(F)cc1	3.85 ± 1%
CCOC(=O)N1CCN(c2ccc(Cl)cc2)CC1	4.15 ± 1.7%
CCc1cc(O)c(Oc2ccc(C(N)=O)cc2F)cc1F	3.13 ± 2.7%
O=C(/C=C\n1cnc(-c2cc(C(F)(F)F)cc(C(F)(F)F)c2)n1)NNc1ccccn1	3.49 ± 1.1%
Cc1ccc(C)c(OCCCCCCN2C[C@H](O)[C@@H](O)[C@H](O)[C@H]2CO)c1	3.54 ± 0.93%
Clc1ccc(COC(Cn2ccnc2)c2ccc(Cl)cc2Cl)c(Cl)c1 (stereo not given)	4.89 ± 1.7%
Cc1cc(C)n(O)c(=O)c1	1.95 ± 0.44%

Same assay, conditions: infection time 6 days; 100 µM

SMILES	progeny production
C[C@H]1COc2c(N3CCN(C)CC3)c(F)cc3c(=O)c(C(=O)O)cn1c23	12.8 ± 9.1%
[N-]=[N+]=N[C@H]1C[C@H](n2ccc(=O)[nH]c2=O)O[C@@H]1CO	11.5 ± 5.3%
CC(C)(C)c1ccc(OCCn2nc(C(=O)O)c3ccccc3c2=O)cc1	12 ± 6.5%
O=c1oc2ccc(Br)cc2cc1CSc1ncc[nH]1	11.1 ± 7.2%
C[C@H]1CC[C@@]2(O)C(C)(C)[C@@H]3CC[C@@]2(C)[C@H]1C3	7.52 ± 7.7%
CCC(C)(C)c1ccc(CC(C)CN2C[C@@H](C)O[C@@H](C)C2)cc1 (stereo not given in full)	23 ± 23%
O=C(Cn1cnc2ccccc2c1=O)Nc1ccccc1	8.2 ± 5.5%
NCc1ccc(S(N)(=O)=O)cc1	7.3 ± 1.6%
O=C1[C@H](CC[C@H](O)c2ccc(F)cc2)[C@@H](c2ccc(O)cc2)N1c1ccc(F)cc1	21 ± 14%
COc1ccc2c(c1)cc(CNC(=O)c1cc3ccccc3o1)n2CC(=O)O	17.7 ± 17%
CN1CCN(c2ccc3[nH]c(-c4ccc5[nH]c(-c6ccc(O)cc6)nc5c4)nc3c2)CC1	15.4 ± 12%
CCNC(=O)Nc1cc2c(-c3ccnc(C)c3)ccc(CNC(=O)OC)c2cn1	17.2 ± 9.9%
CC(=O)Nc1cc(NS(=O)(=O)c2ccc(Cl)cc2)cc2c(Cl)[nH]nc12	8.68 ± 4%
O=C(Nc1ccccc1)N(Cc1cc(Br)ccc1O)c1ccc(F)cc1	17.4 ± 13%
CCOC(=O)N1CCN(c2ccc(Cl)cc2)CC1	12.1 ± 18%
CCc1cc(O)c(Oc2ccc(C(N)=O)cc2F)cc1F	8.3 ± 5.3%
O=C(/C=C\n1cnc(-c2cc(C(F)(F)F)cc(C(F)(F)F)c2)n1)NNc1ccccn1	7.21 ± 3.6%
Cc1ccc(C)c(OCCCCCCN2C[C@H](O)[C@@H](O)[C@H](O)[C@H]2CO)c1	14.1 ± 11%
Clc1ccc(COC(Cn2ccnc2)c2ccc(Cl)cc2Cl)c(Cl)c1 (stereo not given)	8.86 ± 1.6%
Cc1cc(C)n(O)c(=O)c1	14.8 ± 8.8%

From the supplement of paper PMC10732440
